CYP2C9 act = activators of human CYP2C9. hit rate 1.4% among 96,000. activation factor at 5 µM. P11712. recombinant CYP2C9, luciferin-H conversion, luminescence; active compounds read high; factor 1 = untreated enzyme, 0 = blocked;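 active = activation factor of 2 or more for CYP2C9 at a 5 µM dose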;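 also: 0 = sulfaphenazole-blocked wells and 1 = vehicle-only wells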
Plk1 PBD FP = Plk1 (human) PBD binding inhibition. P53350. Plk1 PBD phosphopeptide binding, fluorescence polarization. inhibition, %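 (tested at about 20 µM)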. hit rate 0.13% among 97,000. AID 693; in the data active = inhibition above about 34%, passing the limit was not always enough
CYP2C19 inhib = inhibitors of human CYP2C19; CYP2C19 Supersomes, luciferin-H EGE luminescence, 30 min; inhibition, % at 5 µM; hit rate 21% among 96,000; AID 778;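 active = CYP2C19 inhibition above a set limit at 5 µM in the primary screen, cut at about 50% in these data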;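 also: plate controls were negative control wells for no effect and 2.5 mM tranylcypromine positive control for full effect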
Target sequence (P33261 whole entry, looked up): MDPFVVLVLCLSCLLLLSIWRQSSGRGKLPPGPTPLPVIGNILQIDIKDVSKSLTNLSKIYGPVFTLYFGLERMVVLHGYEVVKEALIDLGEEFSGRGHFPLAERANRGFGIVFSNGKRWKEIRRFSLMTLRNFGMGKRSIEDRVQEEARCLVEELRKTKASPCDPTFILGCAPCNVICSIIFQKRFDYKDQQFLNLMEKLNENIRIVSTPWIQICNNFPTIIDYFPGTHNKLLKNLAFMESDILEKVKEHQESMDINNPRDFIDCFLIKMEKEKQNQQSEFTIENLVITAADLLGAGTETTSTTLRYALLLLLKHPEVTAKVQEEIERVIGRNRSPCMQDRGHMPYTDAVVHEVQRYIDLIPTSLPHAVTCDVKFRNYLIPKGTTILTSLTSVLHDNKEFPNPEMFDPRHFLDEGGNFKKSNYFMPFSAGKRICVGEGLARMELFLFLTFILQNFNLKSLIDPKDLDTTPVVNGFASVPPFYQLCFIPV
CYP2C9 inhib = human CYP2C9 inhibition; P11712; hit rate 20% among 96,000; CYP2C9 Supersomes, luciferin-H conversion, luminescence; inhibition, % at 5 µM;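 active = blocking of liver enzyme CYP2C9 beyond about 50% at 5 µM, limit read from the data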
PLK1 inh = PLK1 (human) kinase inhibition. recombinant PLK1 kinase, TR-FRET peptide phosphorylation. inhibition, % at 10 µM. hit rate 0.53% among 97,000;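 active = inhibition of 50% or more in the single-concentration screen; inactive = inhibition below 50%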;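 also: 0% = DMSO max control and 100% = H-89 dihydrochloride min control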
CYP2C19 activ = cytochrome P450 2C19 (human) activation. P33261. recombinant CYP2C19, luciferin-H EGE luminescence; active compounds read high; 0 = fully inhibited enzyme, 1 = untreated enzyme. activation factor at 5 µM. 96,000 tested, under 10 active. AID 1025;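 active = activation factor of at least 2 at 5 µM in the primary screen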;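 also: 0 = wells with 2.5 mM tranylcypromine and 1 = vehicle-only wells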
* = called active by the depositor; x = no result given. A selection: hits, their analogues and other compounds. The true share with any hit is near 28%.

SMILES	CYP2C9 act	Plk1 PBD FP	CYP2C19 inhib	CYP2C9 inhib	PLK1 inh	CYP2C19 activ
CC1(C)Cc2c(C#N)c(N3CCOCC3)nc(Cc3ccccc3)c2CO1	0.2	-10.9	92.7*	76.6*	-23.4	0.1
Cc1ccc(CSc2nnnn2C)cc1	0.9	13.4	74.4*	12.2	-16.8	0.3
CCOC(=O)c1c(C)c(C(=O)NCc2ccc3c(c2)OCO3)c(C)n1C	0.4	x	40.5	59.9*	x	0.6
CCOc1ccccc1N1C(=O)c2ccc(C(=O)Nc3cccnc3)cc2C1=O	0.3	-1.1	56.6*	65.4*	-5.4	0.4
Clc1ccc(CSc2ncccn2)cc1	1.1	5.6	12.4	-6.6	-4.7	0.9
CCC(C)(C)n1nnnc1CN1CCN(C(c2ccccc2)c2ccccc2)CC1	x	-12.9	x	x	-5.9	x
CCCN1C(=O)SC(CC(=O)Nc2ccccc2C)C1=O (stereo not given)	x	-4.8	x	x	-5.5	x
Cc1ccc(C(=O)N(CC(=O)NC2CCCCC2)c2ccccc2C)s1	0.4	-13.1	45.9	62.1*	-3.9	0.5
O=C(Nc1ccccc1)N1CCN2C(=O)c3ccccc3C12c1ccccc1 (stereo not given)	0	-18.4	92.6*	95.7*	-12.7	0.1
Cc1cccc(OCC(=O)Nc2ccc(S(=O)(=O)N3CCCC3)cc2)c1	0.5	-5.9	21.3	47.1	-9.8	0.8
CCOC(=O)c1c(NC(=O)c2c(C)noc2C)sc2c1CCCCC2	1.1	-20.6	-15.7	-6.1	-3.7	1.2
COc1ccc(CCNC(=O)CSc2cc(=O)[nH]c(N)n2)cc1OC	1.1	13.1	-2.7	-8.6	-8.7	1
Cc1ccc(OCC(=O)N2CCN(c3nnc(-c4ccc(C)cc4)c4ccccc34)CC2)cc1	0.1	14.2	88.1*	92.0*	-11.4	0.1
CCOc1cc(NC(=O)c2ccccc2C)c(OCC)cc1NC(=O)C1=Cc2ccccc2OC1	0.9	-11.2	13.5	11.7	-10.2	0.9
O=C(CSc1nnc2scc(-c3ccccc3)n12)N1CCN(Cc2ccccc2)CC1	0.5	4.6	40.6	48.9	-14.1	0.6
O=C(O)c1ccc(-c2ccco2)n1Cc1ccccc1	0.3	3.0	16.9	71.0*	-2.8	0.8
COC(=O)c1cc(-c2ccccc2)n(CC(=O)O)c1C	0.8	x	7.7	19.3	x	0.9
COc1cccc(CNc2nc3ccccc3n2CCN2CCCCC2)c1	0.5	19.7	49.9	52.3*	-4.7	0.5
COc1ccc(C(=O)NC(=S)NCc2ccccc2)cc1	1	11.5	4.4	-3.2	-7.0	1
Cc1ccc(NC(=O)C(=O)NNC(=O)c2ccccc2C)cc1Cl	1.2	-3.2	9.3	-16.8	-5.2	0.9
O=C(Nc1ccc2c(c1)OCO2)C1CCCCN1S(=O)(=O)c1ccc(F)cc1 (stereo not given)	0.4	8.2	99.6*	62.7*	-5.1	0
Oc1ccc(-c2nccc(-c3cccs3)n2)cc1	0.3	-15.6	18.5	67.5*	5.6	0.8
CCOC(=O)c1cccc(NC(=O)COC)c1	1	-16.7	-8.8	-1.7	-9.2	1.1
CCOc1cc(C(=O)Nc2cc(=O)n(C)c(=O)n2C)cc(OCC)c1OCC	0.9	-25.4	-4.7	7.5	-13.5	1
Cc1ccc(S(=O)(=O)Nc2c(C)nn(C)c2C)cc1	1	-34.2	79.4*	4.7	-4.5	0.2
SMILES	CYP2C9 act	Plk1 PBD FP	CYP2C19 inhib	CYP2C9 inhib	PLK1 inh	CYP2C19 activ
COc1ccccc1N1CCN(C(=O)CN(c2ccccc2OC)S(=O)(=O)c2ccccc2)CC1	0.1	-19.1	74.9*	89.5*	-5.2	0.3
Cc1ccc(/C=C(\C#N)c2nc3ccccc3[nH]2)s1	0.7	-25.4	15.9	33.5	-7.6	0.8
CCN(CC)CCNC(=O)c1cc2c(-c3ccc(Cl)cc3)nn(C)c2s1	0.8	23.8	18.2	18.3	-9.2	0.8
COc1ccccc1NC(=O)c1ccc(NC(=O)CSc2nnnn2C)cc1	0.9	16.6	24.6	5.7	-7.5	0.8
O=C(COC(=O)c1ccc(Br)o1)NCc1ccco1	x	11.8	x	x	-13.7	x
CC(C(=O)OCC(=O)Nc1ccc2c(c1)OCO2)N1C(=O)c2ccccc2C1=O (stereo not given)	0.3	-40.8	73.7*	68.3*	-6.5	0.3
O=S(=O)(NC1CC1)c1ccc(S(=O)(=O)N(Cc2ccccn2)C2CCCC2)cc1	0.3	-8.3	62.0*	70.8*	-0.7	0.4
N#C/C(=C\c1cc([N+](=O)[O-])c(N2CCOCC2)cc1N1CCOCC1)c1nc2ccccc2[nH]1	0	12.6	90.8*	96.7*	-10.0	0.1
CCOc1c2ccc(C(=O)NCc3ccccc3OC)cc2nn1CC	1.1	-18.8	2.3	-12.0	-7.3	1
Oc1ccc(CNC2CCCCC2)cc1	1.1	-13.8	-3.9	-13.0	-3.4	1
CC1CCN(C(c2cccs2)c2nnnn2Cc2ccccc2)CC1 (stereo not given)	0.6	-7.6	88.5*	36.5	-2.2	0.1
COc1ccccc1NS(=O)(=O)c1ccc2c(c1)n(C)c(=O)n2C	1	-3.4	71.6*	2.0	-9.9	0.3
Cc1ccc2c(C)c(C(=O)Nc3cccnc3)oc2c1	0.5	1.5	48.6	52.5*	-12.7	0.5
Cc1ccc(C(C)C)c(OCCCN2C(=O)NC(C)(C)C2=O)c1	0.5	15.3	89.9*	54.1*	-1.5	0.1
CCOC(=O)CC(=O)Nc1ccc(Br)cc1C(=O)O	0.6	13.9	15.1	45.0	-2.3	0.8
Cc1ccc(-c2nnc(SCC(=O)N3CCCc4ccccc43)n2N)cc1	1.2	11.0	58.2*	-18.6	3.8	0.4
CC(C)Oc1ccc(Cc2c(O)nc(NCCCN(C)C)[nH]c2=O)cc1	x	-10.0	x	x	-16.9	x
CCOC(=O)c1cc2c(N)c(C(=O)c3cc(C#N)c(SC)nc3C)sc2nc1C	0.6	-11.9	-2.6	36.3	-31.9	1
COC(=O)NNC(=O)C(C)Oc1ccc(Cl)cc1Cl (stereo not given)	1	9.2	12.8	-0.9	-8.0	0.9
O=C(CCCNS(=O)(=O)c1cccc2nsnc12)NCc1ccccc1	1	0.1	8.6	-1.7	-1.8	0.9
CCOC(=O)c1c(C)sc2c1N(C(=O)CN(CC)CC)c1cc(Cl)ccc1S2	0.3	-14.8	70.2*	70.4*	-6.0	0.3
